{
  "source": "PubChem BioAssay (NCATS)",
  "note": "Results filed as inconclusive are left out. Where a call stands in place of a potency, no number is given. Activity calls are given as the source filed them. Calls follow the shape of the dose curve; as a rule, active = well fitted inhibition curve with a large enough effect; inconclusive = small, poorly fitted or top-dose-only effect; inactive = no such curve, though single readings can be large or run the other way.",
  "data": [
    {"assay": "qHTS assay for measurement of the activity of small molecule inhibitors on Zika virus induced Caspase-3 activity in human iPSC derived neural progenitor cells (hNPCs) (AID 1224857); also: nearly all actives have a fitted effect of over 65% in size", "settings": "hNPCs ZIKV-induced caspase-3/7, Caspase-Glo luminescence, 6 h; series mostly up to 45.7 µM", "how_it_was_run": "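Quantitative HTS format: human iPSC neural progenitors, 1 h compound pretreatment, ZIKV 2 FFU/cell for 6 h at 37 C. Percent inhibition derived from luminescent caspase-3/7 signal between uninfected and infected controls.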", "values": [
      {"smiles": "O=c1[nH]cc(F)c(=O)[nH]1", "Potency": "inactive"},
      {"smiles": "Clc1ccc(C(c2ccccc2Cl)C(Cl)Cl)cc1", "note": "(stereo unspecified)", "Potency": "inactive"},
      {"smiles": "COc1ccc(CCN(C)CCCC(C#N)(c2ccc(OC)c(OC)c2)C(C)C)cc1OC", "note": "(stereo unspecified)", "Potency": "inactive"},
      {"smiles": "CN1CCN2c3ccccc3Cc3ccccc3C2C1", "note": "(stereo unspecified)", "Potency": "inactive"},
      {"smiles": "Cc1ccc(-c2cc(C(F)(F)F)nn2-c2ccc(S(N)(=O)=O)cc2)cc1", "Potency": "inactive"},
      {"smiles": "CN(C)c1nc(N(C)C)nc(N(C)C)n1", "Potency": "inactive"},
      {"smiles": "CN(C)CCOC(c1ccccc1)c1ccccc1", "Potency": "inactive"},
      {"smiles": "CCOC(=O)Nc1ccc(NCc2ccc(F)cc2)nc1N", "Potency": "inactive"},
      {"smiles": "CN1C(C(=O)Nc2ccccn2)=C(O)c2ccccc2S1(=O)=O", "Potency": "inactive"},
      {"smiles": "CN1CCN(C2=Nc3cc(Cl)ccc3Nc3ccccc32)CC1", "Potency": "inactive"},
      {"smiles": "Cn1ccc2cc3c(cc21)CCN3C(=O)Nc1cccnc1", "Potency": "inactive"},
      {"smiles": "CN1CCC(=C2c3ccccc3CC(=O)c3sccc32)CC1", "Potency": "inactive"},
      {"smiles": "CC(C)Cc1ccc(C(C)C(=O)O)cc1", "note": "(stereo unspecified)", "Potency": "inactive"},
      {"smiles": "CCOC(=O)c1ncn2c1CN(C)C(=O)c1cc(F)ccc1-2", "Potency": "inactive"},
      {"smiles": "Cc1cc(C(C)(C)C)c(O)c(C)c1CC1=NCCN1", "Potency": "inactive"},
      {"smiles": "OCCN(CCO)c1nc(N2CCCCC2)c2nc(N(CCO)CCO)nc(N3CCCCC3)c2n1", "Potency": "inactive"},
      {"smiles": "CC12CC3CC(C)(C1)CC(N)(C3)C2", "Potency": "inactive"},
      {"smiles": "OCCN1CCN(CCCN2c3ccccc3Sc3ccc(C(F)(F)F)cc32)CC1", "Potency": "inactive"},
      {"smiles": "CN1CCC(=C2c3ccccc3C=Cc3ccccc32)CC1", "Potency": "inactive"},
      {"smiles": "Cn1c(=O)c2[nH]cnc2n(C)c1=O", "Potency": "inactive"},
      {"smiles": "Nc1ccn([C@H]2CC[C@@H](CO)O2)c(=O)n1", "Potency": "inactive"}
    ]}
  ]
}
